Assay outcomes from PubChem BioAssay.
Mdm2 MdmX PPI: inhibitors of human Mdm2-MdmX association, primary screen, cell-based, luminescence, split luciferase, SaOS-2, uHTS | SaOS-2 split-luciferase Mdm2/MdmX complementation | inhibition, % at 8 µM | actives 3% (n = 330,000) | AID 485346, 2010;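 active means inhibition of at least 50% at 8 µM in the primary screen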
Target sequence (O15151 whole entry, looked up): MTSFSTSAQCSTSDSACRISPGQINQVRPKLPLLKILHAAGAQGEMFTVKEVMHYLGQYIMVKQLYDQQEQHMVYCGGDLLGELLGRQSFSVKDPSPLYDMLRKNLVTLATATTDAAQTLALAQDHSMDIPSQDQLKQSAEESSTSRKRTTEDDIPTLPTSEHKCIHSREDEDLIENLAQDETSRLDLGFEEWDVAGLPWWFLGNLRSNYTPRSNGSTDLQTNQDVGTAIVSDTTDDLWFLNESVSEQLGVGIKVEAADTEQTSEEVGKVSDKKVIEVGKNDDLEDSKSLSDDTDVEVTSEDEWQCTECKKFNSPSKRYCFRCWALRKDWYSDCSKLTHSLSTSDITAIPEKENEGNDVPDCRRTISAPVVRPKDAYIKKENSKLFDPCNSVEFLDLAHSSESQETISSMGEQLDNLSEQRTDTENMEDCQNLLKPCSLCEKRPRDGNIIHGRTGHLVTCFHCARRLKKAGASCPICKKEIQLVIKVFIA
Target sequence (Q00987 whole entry, looked up): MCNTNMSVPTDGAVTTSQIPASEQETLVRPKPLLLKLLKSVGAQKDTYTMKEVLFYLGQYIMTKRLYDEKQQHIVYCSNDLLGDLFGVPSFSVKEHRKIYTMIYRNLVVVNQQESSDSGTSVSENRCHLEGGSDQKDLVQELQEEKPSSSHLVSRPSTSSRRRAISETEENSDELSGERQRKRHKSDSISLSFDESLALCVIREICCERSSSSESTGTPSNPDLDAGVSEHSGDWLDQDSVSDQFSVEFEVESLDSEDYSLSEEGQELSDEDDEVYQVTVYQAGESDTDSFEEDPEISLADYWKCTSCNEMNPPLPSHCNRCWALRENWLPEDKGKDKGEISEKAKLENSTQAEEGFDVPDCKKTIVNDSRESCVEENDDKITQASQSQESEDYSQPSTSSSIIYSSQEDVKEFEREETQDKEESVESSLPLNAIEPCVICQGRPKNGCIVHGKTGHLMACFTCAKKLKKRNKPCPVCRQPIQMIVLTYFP
CF NFkB block: inhibitors of PAF-induced NF-kB signaling, primary screen, cell-based, GFP fluorescence, uHTS; KKLEB NF-kB-GFP reporter, GFP fluorescence overnight; inhibition, % at 5 µM; actives 0.86% (n = 360,000);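 active means at least 50% inhibition at 5 µM, scaled per plate between neutral and stimulator controls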;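 further: PAF is a Pseudomonas aeruginosa culture filtrate used as stimulus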
KKLEB cytotox: cytotoxicity in KKLEB CF airway cells, primary screen, cytotoxicity control for CF NF-kB inhibitor project, cell-based, uHTS, fluorescence assay plates | KKLEB CF airway cells viability, ATPlite luminescence, overnight; active compounds read low; cells stimulated with P. aeruginosa culture filtrate | activity change (cytotoxicity), % at 5 µM | actives 0.36% (n = 360,000);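 active means corrected activity change at or below -50% at 5 µM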
Peg3 promoter: Peg3 promoter-driven luciferase inhibitors, primary screen, cell-based, HeLa, luciferase luminescence. inhibition, % at 20 µM. HeLa PEG-Prom luciferase reporter, overnight. AID 588405, 2011. actives 1.7% (n = 360,000);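 active means inhibition of at least 50% at 20 µM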
LGR2 inh: inhibitors of bursicon-induced LGR2 CRE-luciferase signal, primary screen, cell-based, HEK293, CRE-luciferase reporter, bursicon stimulation; inhibition, % at 9.99 µM; bursicon-stimulated, 4 h; AID 720647, 2013; actives 0.35% (n = 380,000); Drosophila bursicon receptor LGR2 (rickets);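 active means drop in luminescence signal, shown as inhibition above about 50% in the replicate tests, limit read from the data, passing the limit was not always enough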;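 further: agonist challenge used bursicon conditioned medium at about half maximal strength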
HSP90 refold inh: HSP90 inhibitors, primary screen, cell lysate, luminescence; actives 0.91% (n = 290,000); inhibition, % at 5.6 µM; AID 1789, 2009; Heat shock protein HSP 90 (rabbit reticulocyte lysate; luciferase refolding); Rabbit reticulocyte lysate, luciferase refolding luminescence, 3 h;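 active means inhibition above the screen-wide mean plus 3 SD, computed separately per campaign, cut at about 16% in these data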;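 further: inhibitors lower the luminescence because luciferase stays unfolded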
HSP90 inh confirm: HSP90 inhibitors, confirmation, cell lysate, luminescence | shares compounds with HSP90 refold inh | rabbit reticulocyte lysate, luciferase refolding luminescence, 3 h | inhibition, % at 5.9 µM | actives 64% (n = 2,300) | AID 1846, 2009; in the data active means inhibition above about 18%
FLuc counter-1: firefly luciferase inhibitors, HSP90 counter-screen, confirmation, artefact control for HSP90 inhibitor project, biochemical, luminescence, triplicate; actives 48% (n = 2,300); purified native firefly luciferase; AID 1847, 2009; shares compounds with HSP90 refold inh; inhibition, % at 5.9 µM;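 active means inhibition above the mean inhibition of all tested sample wells plus 3 SD, cut at about 10% in these data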
Mdm2-MdmX conf: Mdm2-MdmX complex disruptors, retested hits, confirmation, luminescence, single concentration; shares compounds with Mdm2 MdmX PPI; Mdm2-MdmX binding, luminescent assay; inhibition, % at 8 µM; actives 55% (n = 10,000); AID 489028, 2010; in the data active means inhibition above about 40%
FLuc counter-2: full-length luciferase signal inhibition, confirmation, counter-screen for Mdm2/MdmX interaction inhibitor project, cell-based, single concentration, SaOS-2 | inhibition, % at 8 µM | actives 77% (n = 6,200) | SaOS-2 full-length luciferase counterscreen, luminescence | shares compounds with Mdm2 MdmX PPI;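 active means mean inhibition at 8 µM reaching about 37%, which flags the compound as non-specific, limit read from the data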;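 further: p53-null SaOS-2 cells with luciferase driven by a doxycycline-inducible promoter; compound on cells about two nights before reading with doxycycline added after day one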
Large screens that a line does not name were inactive (follow-up assays come after a bar, where shown). Rows were chosen to be rich in hits. Some 3.6% of all compounds tested hit in one or more screens of this group.

Cc1[nH]c2ccccc2c1C(c1ccccn1)N1CCC(C)CC1 (configuration not stated)	Mdm2 MdmX PPI 51, HSP90 refold inh 46 (no result: LGR2 inh) | HSP90 inh confirm inactive | FLuc counter-1 inactive | Mdm2-MdmX conf inactive
CC(=O)N1[C@H](CNC(=O)CN(C)C)[C@H](c2ccc(C3=CCCCC3)cc2)[C@@H]1CO	none (no result: Mdm2 MdmX PPI, CF NFkB block, KKLEB cytotox, Peg3 promoter, HSP90 refold inh)
CCN1C(=O)N[C@@H](c2cccc(C(F)(F)F)c2)C(C(=O)OC)=C1C	none (no result: HSP90 refold inh)
COc1cc(/C=C/[N+](=O)[O-])ccc1OCc1cccc(C(=O)O)c1	Mdm2 MdmX PPI 55, HSP90 refold inh 63 (no result: CF NFkB block, KKLEB cytotox, Peg3 promoter, LGR2 inh) | HSP90 inh confirm 51 | FLuc counter-1 inactive | Mdm2-MdmX conf 47 | FLuc counter-2 inactive
O=C(c1ccccc1)N1C[C@@H]2[C@H](c3ccccc31)[C@@H](CO)N2S(=O)(=O)c1ccccc1	none (no result: Mdm2 MdmX PPI, CF NFkB block, KKLEB cytotox, Peg3 promoter, HSP90 refold inh)
Cn1nnc2c[n+](CC(=O)c3ccc(Cl)cc3)cc(Br)c21	none
CN1Cc2sc(NC(=S)NC(=O)c3ccccc3)c(C#N)c2CC1(C)C	Mdm2 MdmX PPI 58.2, HSP90 refold inh 17.3 (no result: CF NFkB block, KKLEB cytotox, Peg3 promoter) | HSP90 inh confirm 31.1 | FLuc counter-1 15.3 | Mdm2-MdmX conf 62.0 | FLuc counter-2 61.0
COc1cccc(/C=N/n2c(-c3ccco3)nc3ccccc3c2=O)c1	none
CO[C@@H]1CN(C)C(=O)c2ccc(NS(=O)(=O)c3cn(C)cn3)cc2OC[C@H](C)NC[C@H]1C	none (no result: Mdm2 MdmX PPI, CF NFkB block, KKLEB cytotox, Peg3 promoter, HSP90 refold inh)
Cc1ccc(-c2nc(-c3ccccc3)no2)c(Cl)c1	Mdm2 MdmX PPI 52, KKLEB cytotox -80, LGR2 inh 67, HSP90 refold inh 54 | HSP90 inh confirm 90 | FLuc counter-1 86 | Mdm2-MdmX conf 62 | FLuc counter-2 163
Cc1noc(C)c1NC(=O)Nc1cccc2c1O[C@H](CN(C)C(=O)Nc1ccc(F)cc1)[C@@H](C)CN([C@@H](C)CO)C2=O	none (no result: Mdm2 MdmX PPI, CF NFkB block, KKLEB cytotox, Peg3 promoter, HSP90 refold inh)
CC(C)(C)OC(=O)N1Cc2ccccc2C[C@H]1C(=O)NCC(=O)Nc1ccc2c(c1)OCCO2	Mdm2 MdmX PPI 64, HSP90 refold inh 32 | HSP90 inh confirm 52 | FLuc counter-1 69 | Mdm2-MdmX conf 66 | FLuc counter-2 67
CCCC#Cc1cnc2c(c1)C(=O)N([C@@H](C)CO)C[C@H](C)[C@H](CN(C)S(=O)(=O)c1cn(C)cn1)O2	none (no result: Mdm2 MdmX PPI, CF NFkB block, KKLEB cytotox, Peg3 promoter, HSP90 refold inh)
N/C(=N\OC(=O)c1ccc([N+](=O)[O-])cc1)c1ccc(Br)cc1	none
CC(C)(C)c1ccc(C(=O)NC(=S)Nc2nc3c(s2)CCCC3)cc1	Mdm2 MdmX PPI 61, HSP90 refold inh 24 | HSP90 inh confirm 57 | FLuc counter-1 38 | Mdm2-MdmX conf 51 | FLuc counter-2 102
O=C(N/N=C/c1ccc(-c2ccc([N+](=O)[O-])cc2)o1)c1cccnc1	none (no result: LGR2 inh)
COC(=O)c1cc(C)nc2c1C(=O)C(=O)C=C2N1CCOCC1	Mdm2 MdmX PPI 65, CF NFkB block 88, KKLEB cytotox -58, Peg3 promoter 100, LGR2 inh 60, HSP90 refold inh 45 | HSP90 inh confirm 91 | FLuc counter-1 inactive | Mdm2-MdmX conf inactive
